Bioassay records (PubChem)
Compounds with a hit are over-represented: about 0.95% of the library has one in this group of screens.
PrPC surface inh: inhibitors of human cell surface prion protein PrPC, primary screen, cell-based, TR-FRET; Major prion protein (Homo sapiens), P04156; TR-FRET read-out; inhibition, % at 13.8 µM; hit rate 0.43% among 370,000; AID 720596, 2013; in the data active = inhibition above about 24%
BJeLR viability: MLPCN primary cell-based screen for lethality selective to Ras in HRASV12 cells | inhibition, % (no concentration beside the values) | hit rate 0.17% among 300,000 | AID 1554, 2009 | BJeLR (HRASV12) viability, CellTiter-Glo ATP luminescence, 48 h; in the data active = inhibition above about 50%
Sa RN4220 lethal: growth inhibition of S. aureus RN4220, primary screen, OD600 | hit rate 0.33% among 330,000 | inhibition, % (no concentration beside the values) | 16 h | AID 1259311, 2017; in the data active = inhibition above about 85%
Sa ugtP lethal: growth inhibition of ugtP-null S. aureus, primary screen, RN4220 ugtP deletion, OD600; 16 h; growth inhibition, % (no concentration beside the values); hit rate 0.54% among 330,000; in the data active = growth inhibition above about 68%
PrPC TRFRET cf: confirmation of inhibitors of cell surface human prion protein, confirmation, cell-based, TR-FRET | hit rate 65% among 1,500 | shares compounds with PrPC surface inh | cell surface PrPC level | inhibition, % at 13.8 µM; in the data active = inhibition above about 25%
LD9 tox: cytotoxicity in LD9 cells, cytotoxicity control for cell surface PrPc inhibitor project, cell-based, luminescence, high throughput | hit rate 29% among 1,500 | luminescence viability | shares compounds with PrPC surface inh | inhibition, % at 13.8 µM; in the data active = inhibition above about 9.5%
A number is an active result; . = inactive; / = no result given.

SMILES	PrPC surface inh	BJeLR viability	Sa RN4220 lethal	Sa ugtP lethal	PrPC TRFRET cf	LD9 tox
CC(=O)c1ccc(NC(=O)CSc2nc(C3CC3)nc3ccccc23)cc1	.	.	.	.	/	/
Cc1cc(Br)cn2c(Cc3ccsc3)c(-c3ccco3)nc12	30	/	/	/	43	.
NS(=O)(=O)c1ccc(CCNC(=O)CCCCCn2c(=S)[nH]c3ccc(Br)cc3c2=O)cc1	24.9	.	.	.	37.0	.
COc1ccc(-c2nnc(-c3ccc(Br)o3)o2)cc1OC	60	.	.	.	76	.
O=c1c2ccccc2nc2n1C(CSCc1ccc(Cl)cc1)CS2 (configuration not stated)	26	.	.	.	.	14
N#C/C(=C(/O)COC(=O)CSc1ccc(Cl)cc1)c1nc2ccccc2[nH]1	27	.	.	.	36	63
O=C(Nc1ccc2c(c1)OCO2)c1cc(C2CCCN(C(=O)C3CCCCC3)C2)on1 (configuration not stated)	33	/	/	/	.	.
COc1ccc(S(=O)(=O)N2CCOC23CCN(C(=O)c2ccc(Cl)cc2Cl)CC3)cc1	53.4	.	.	.	46.5	.
CN(Cc1cn(Cc2ccccc2)nn1)S(=O)(=O)c1ccccc1Br	.	/	/	/	/	/
C[C@H]1C[C@@H](C)C(=O)[C@@H]([C@H](O)CC2CC(=O)NC(=O)C2)C1	89	.	.	.	98	32
CCCCC1COCCS(=O)(=O)N1Cc1cccc(Cl)c1 (configuration not stated)	/	/	.	.	/	/
c1ccc2[nH]c(CNc3nc(N4CCOCC4)nc4c3ncn4-c3ccsc3)nc2c1	.	/	/	/	/	/
CC1=NNC(=O)C1CCC(=O)NN=C/C(Br)=C/c1ccccc1 (configuration not stated)	/	/	.	.	/	/
COc1ccccc1OCC(=O)OC/C(O)=C(\C#N)c1nc2ccccc2[nH]1	31	.	.	.	54	64
c1ccc2cc3[nH]c(CNc4nc(N5CCOCC5)nc5c4ncn5-c4ccsc4)nc3cc2c1	25	/	/	/	38	13
CCCCCN1C(=O)c2cc(OC)ccc2[C@@]2(C(=O)OCC)Cc3cc(Cl)ccc3[C@@H]12	33.4	/	/	/	46.6	98.8
Brc1c(CSc2nc3ccccc3o2)nc2ncccn12	49.0	.	.	.	47.4	.
O=C(Nc1ccc2c(c1)OCO2)c1cc(C2CCCCN2S(=O)(=O)c2ccccc2)on1 (configuration not stated)	47	/	/	/	40	.
COc1ccc(Br)cc1C(=O)NN=Cc1ccc2c(c1)n(C)c(=O)n2C	/	/	.	.	/	/
Cc1cc(C)c(NC(=O)C=CC(=O)O)c([N+](=O)[O-])c1	/	/	.	.	/	/
CCc1nc(SCC(=O)NNC(=O)C2CCCCC2)c2ccccc2n1	60.3	.	.	.	114.2	.
O=C(C(=O)N1CCC(CNC(=O)C2COc3ccccc3O2)CC1)c1cc2ccccc2o1 (configuration not stated)	.	/	/	/	/	/
c1ccc2[nH]c(CSc3ncnc4c3oc3ccccc34)nc2c1	29	.	.	.	26	.
COc1cc2c(cc1OC)C(C1C(=O)CC(C)(C)CC1=O)N(C(=O)CCl)CC2 (configuration not stated)	.	.	.	.	/	/
O=C1c2cccnc2-c2ncccc21	.	.	.	.	/	/
SMILES	PrPC surface inh	BJeLR viability	Sa RN4220 lethal	Sa ugtP lethal	PrPC TRFRET cf	LD9 tox
O=C1C(=O)c2cccnc2-c2ncccc21	30.8	/	/	/	61.9	98.7
COc1cc2nc(C3CCC3)n(NC(=O)c3ccco3)c(=O)c2cc1OC	41.4	.	.	.	36.9	.
Cc1ccc(C)c(NS(=O)(=O)c2ccc3c(c2)NC(=O)CCS3)c1	.	.	.	.	/	/
c1ccc(Nc2nc(N3CCCCC3)nc(N3CCCCC3)n2)cc1	.	.	.	.	/	/
C=CCOc1ccc(C2NC(=S)NC(C)=C2C(=O)c2ccccc2)cc1OC (configuration not stated)	43	.	.	.	50	.
CC1C(OC(=O)CCC(=O)NC(C)(C)CO)O[C@H]2OC3(C)CC[C@H]4[C@H](C)CCC1C24OO3 (some centres not stated)	32.7	.	/	/	33.0	19.3
CCOc1ccccc1OCC(=O)Nc1cc(C)on1	.	/	.	.	/	/
COC(=O)C1C[C@@]2(O)C(O)C(O)C(O)CC2N1Cc1cc(OC)cc(OC)c1 (some centres not stated)	/	/	.	.	/	/
